Results on 21 compounds are retold here after ChEMBL document CHEMBL4296182, “CO-ADD screening of NIH NCI Diversity Set V”.

Assay [1] concerns Staphylococcus aureus. The assay can be described thus: Antibacterial activity against Staphylococcus aureus MRSA ATCC 43300 (CO-ADD:GP_020); MIC in CAMBH media using NBS plates, by Resazurin F(560/590). The note with it: Concentration 20 uM, ASSAY_TEST Inhibition of Bacterial Growth, detection method Resazurin, Fluorescence (ex560/em590), MEDIA CAMHB, plate type 384well, CORNING #3640, time 18 hr. It is filed as functional. In general terms: Resazurin is reduced to fluorescent resorufin, in cell work by metabolically active cells.

Assay [2] relates to Acinetobacter baumannii. The assay can be described thus: Antibacterial activity against Acinetobacter baumannii ATCC 19606 (CO-ADD:GN_034); MIC in CAMBH media using NBS plates, by Resazurin F(560/590). It is filed as functional. The note with it: Concentration 20 uM, ASSAY_TEST Inhibition of Bacterial Growth, detection method Resazurin, Fluorescence (ex560/em590), MEDIA CAMHB, plate type 384well, CORNING #3640, time 18 hr.

The subject of assay [3] is Escherichia coli. The assay is described as follows: Antibacterial activity against Escherichia coli ATCC 25922 (CO-ADD:GN_001); MIC in CAMBH media using NBS plates, by Resazurin F(560/590). It is filed as functional. The note with it: Concentration 20 uM, ASSAY_TEST Inhibition of Bacterial Growth, detection method Resazurin, Fluorescence (ex560/em590), MEDIA CAMHB, plate type 384well, CORNING #3640, time 18 hr.

In assay [4] the test system is Klebsiella pneumoniae. The note with it: Concentration 20 uM; ASSAY_TEST Inhibition of Bacterial Growth; detection method Absorption (OD600); MEDIA CAMHB; plate type 384well; NBS; CORNING #3640; time 18 hr.
The subject of assay [5] is Candida albicans. The note with it: 20 µM.
In assay [6] the test system is Cryptococcus neoformans. The note with it: Concentration 20 uM; ASSAY_TEST Inhibition of Fungal Growth; detection method Resazurin; Absorption (OD600-OD570); plate type 384well; NBS; CORNING #3640.

Each structure is given as a SMILES string. For part of these data: Measured potencies and affinities stand elsewhere.

One may read the Inhibition as the change of the read-out against control, counted positive when it falls. Consider `COc1ccc2c3c([nH]c2c1)[C@H]1C[C@H]2[C@H](C[C@@H](O)[C@H](OC)[C@H]2C(=O)O)CN1CC3`, for which the Inhibition is 6.35% in assay [1]; 2.79% in assay [2]; -2.06% in assay [3]; 4.58% in assay [4]; -1.6% in assay [5]; -3.05% in assay [6].

`c1ccc(/N=N/N2CCOCC2)cc1`: the Inhibition in assay [1] was 10.43%; in assay [2], -20.45%; in assay [3], 2.82%; in assay [4], 4.01%; in assay [5], 17.7%; in assay [6], -10.19%.

`CC(=O)NS(=O)(=O)c1ccc2sc(C)nc2c1`: the Inhibition in assay [1] was 3.75%; in assay [2], -11.67%; in assay [3], 8.35%; in assay [4] it was 5.23%; in assay [5] it was 3.43%; in assay [6], -4.98%.

As for `COCC(=O)OC1CCn2c1nc1c2C(=O)C(C)=C(NC(C)=O)C1=O` (stereo unspecified), the Inhibition is 9.15% in assay [1]; 12.44% in assay [2]; -2.53% in assay [3]; 8.02% in assay [4]; -3.01% in assay [5]; -13.92% in assay [6].

On to `Cc1ccc(C)c(C(=O)CCC(=O)O)c1`, for which the Inhibition in assay [1] was 9.56%; in assay [2] it was 8.73%; in assay [3] it was 0.68%; in assay [4] it was 19.18%; in assay [5], 8%; in assay [6] it was -5.46%.

As to `Cc1nc2ccccc2c(N)c1-c1cc(C)c2c(C)nc3ccccc3c2n1`, the Inhibition in assay [1] was -4.42%; in assay [2], 8.74%; in assay [3], -14.9%; in assay [4], 5.08%; in assay [5], 2.89%; in assay [6], 18.77%.

`COC(=O)c1cc(C)nc2c(C)cc3[nH]c4ccccc4c3c12`: the Inhibition in assay [1] was -3.37%; in assay [2], -0.23%; in assay [3], -15.24%; in assay [4] it was 17.6%; in assay [5] it was 8.78%; in assay [6], 0.02%.

`Clc1cc2c(c(CSc3nc4ccccc4n4cccc34)c1)OCOC2`: the Inhibition in assay [1] was 18.29%; in assay [2] it was 11.44%; in assay [3], -3.64%; in assay [4] it was 3.77%; in assay [5], 0.34%; in assay [6], 2.56%.

Take `COC(=O)Cc1[nH]c(O)nc1C(=O)OC`: the Inhibition in assay [1] was 5.51%; in assay [2], -8.26%; in assay [3] it was 3.06%; in assay [4], 20.66%; in assay [5] it was -0.45%; in assay [6], -7.96%.

On to `Clc1ccccc1-c1nc2ccccc2[nH]1`, for which the Inhibition in assay [1] was 11.4%; in assay [2], -8.21%; in assay [3], 9.05%; in assay [4] it was 12.13%; in assay [5] it was 4.17%; in assay [6], -6.44%.

As for `O=c1[nH]nc(-c2cc(-c3ccccc3)nc3ccccc23)o1`, the Inhibition is 7.26% in assay [1]; -11.03% in assay [2]; 4.61% in assay [3]; 4.91% in assay [4]; 0.17% in assay [5]; -2.09% in assay [6].

For `CSc1nsc(NN)n1`, the Inhibition in assay [1] is 4.83%; in assay [2] it was -22.35%; in assay [3] it was 5.94%; in assay [4] it was 8.53%; in assay [5], 8.71%; in assay [6] it was -11.9%.

Regarding `COC(=O)c1c(-c2ccccc2)[nH]c(-c2nccc3ccccc23)c1C(=O)OC`, the Inhibition was 3.54% in assay [1]; 6.34% in assay [2]; 1.46% in assay [3]; 12.08% in assay [4]; 2.5% in assay [5]; -2.2% in assay [6].

For `O=C(O)/C=C\C(=O)Nc1nccs1`, the Inhibition was 6.29% in assay [1]; -13.11% in assay [2]; 4.99% in assay [3]; 25.17% in assay [4]; 0.91% in assay [5]; -1.21% in assay [6].

As to `CCCNC(=O)c1ccc(Cl)cc1Cl`, the Inhibition in assay [1] was 12.41%; in assay [2], -15.87%; in assay [3], 4.4%; in assay [4], 8.05%; in assay [5] it was 0.63%; in assay [6] it was -4.71%.

Consider `Cn1c(C(=O)c2ccncc2)cc2ccccc21`, for which the Inhibition is 10.4% in assay [1]; 13.49% in assay [2]; 0.36% in assay [3]; 4.66% in assay [4]; 5.59% in assay [5]; -4.68% in assay [6].

As to `Cc1ccc(NC(=O)Nc2nc3ccccc3s2)cc1NC(=O)Nc1nc2ccccc2s1`, the Inhibition is -1.63% in assay [1]; -10.02% in assay [2]; 17.87% in assay [3]; 8.92% in assay [4]; -2.38% in assay [5]; -1.68% in assay [6].

Turning to `O=C(O)c1cc(O)ccc1/N=N/c1ccccc1`, the Inhibition is 3.85% in assay [1]; -9.66% in assay [2]; 1.52% in assay [3]; 5.36% in assay [4]; 10.2% in assay [5]; -9.07% in assay [6].

`CCc1cccc2[nH]c3cc([N+](=O)[O-])ccc3c12`: the Inhibition is 6.44% in assay [1]; 1.17% in assay [2]; 2.96% in assay [3]; -4.47% in assay [4]; 9.1% in assay [5]; 12.93% in assay [6].

For `CC(C)(C)N1CCC1CN` (stereo unspecified), the Inhibition in assay [1] is 2.17%; in assay [2], -8.31%; in assay [3], 10.97%; in assay [4] it was 10.11%; in assay [5], 3.04%; in assay [6], -5.34%.

Turning to `O=C(c1ccccc1)C1N=NCC1c1ccc(Cl)cc1` (stereo unspecified), the Inhibition in assay [1] was 21.05%; in assay [2] it was 1.64%; in assay [3], 18.84%; in assay [4], 8.27%; in assay [5], 8.01%; in assay [6], -11.46%.
